The whole screen tested about 310,000 compounds, of which about 14,000 (4.5%) showed an effect of 50% or more. The effect is printed as a negative number. For the sample, strong results were picked, then their nearest neighbours and some compounds at random.
Target: human ether-à-go-go-related gene (hERG) potassium channel (human, UniProt Q12809)
Assay: primary screen, population patch clamp on CHO cells stably expressing hERG; higher = less effect of the substance
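Note: peak tail current of the secondary pulse compared with the same well before compound.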

Sequence of human ether-à-go-go-related gene (hERG) potassium channel (Q12809 whole entry, looked up): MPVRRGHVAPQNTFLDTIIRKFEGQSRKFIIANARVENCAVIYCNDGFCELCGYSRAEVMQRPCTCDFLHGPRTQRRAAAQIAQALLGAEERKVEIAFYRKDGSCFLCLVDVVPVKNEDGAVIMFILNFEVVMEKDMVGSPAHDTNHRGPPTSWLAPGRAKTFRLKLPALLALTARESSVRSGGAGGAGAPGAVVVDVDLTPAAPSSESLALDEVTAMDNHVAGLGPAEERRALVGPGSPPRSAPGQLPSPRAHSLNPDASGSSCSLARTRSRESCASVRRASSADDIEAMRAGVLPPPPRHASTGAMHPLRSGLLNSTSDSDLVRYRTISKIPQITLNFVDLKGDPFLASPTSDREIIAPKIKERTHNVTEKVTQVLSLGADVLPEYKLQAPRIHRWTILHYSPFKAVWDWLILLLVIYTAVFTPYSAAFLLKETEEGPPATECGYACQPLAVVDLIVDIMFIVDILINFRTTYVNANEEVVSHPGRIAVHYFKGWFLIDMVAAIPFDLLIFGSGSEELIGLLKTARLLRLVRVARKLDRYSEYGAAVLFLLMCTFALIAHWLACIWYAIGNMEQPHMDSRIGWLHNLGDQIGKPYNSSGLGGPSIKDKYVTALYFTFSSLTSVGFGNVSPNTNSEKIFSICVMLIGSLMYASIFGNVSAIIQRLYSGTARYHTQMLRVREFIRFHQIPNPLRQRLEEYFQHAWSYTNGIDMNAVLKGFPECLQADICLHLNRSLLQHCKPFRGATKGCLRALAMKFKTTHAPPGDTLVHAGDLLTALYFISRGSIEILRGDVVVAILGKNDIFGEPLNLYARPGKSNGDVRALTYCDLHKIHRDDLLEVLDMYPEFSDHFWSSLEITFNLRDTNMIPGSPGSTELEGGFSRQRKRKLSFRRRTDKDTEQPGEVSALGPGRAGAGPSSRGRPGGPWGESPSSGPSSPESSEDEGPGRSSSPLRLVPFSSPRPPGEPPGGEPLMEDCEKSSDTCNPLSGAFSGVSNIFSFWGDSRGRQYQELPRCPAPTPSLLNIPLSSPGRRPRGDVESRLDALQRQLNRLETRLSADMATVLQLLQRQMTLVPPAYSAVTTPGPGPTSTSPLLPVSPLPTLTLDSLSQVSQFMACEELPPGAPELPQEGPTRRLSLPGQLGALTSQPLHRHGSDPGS

| SMILES | hERG current change (%, negative = inhibition) at 10uM [%] |
| --- | --- |
| COc1ccccc1C(=O)Nc1ccnn1C1CCN(C/C=C/c2ccccc2)CC1 | -78.9 |
| OC1(c2ccc(Cl)cc2)CN(c2ccccc2)C2=[N+]1CCS2.[Br-] (centres unmarked) | -50.4 |
| Cc1cc(C)cc(CC2CC(=O)N(c3ccc([N+](=O)[O-])cc3)C2=O)c1 (centres unmarked) | 9.78 |
| Cc1ccc(S(=O)(=O)Nc2ccc3c(c2)nc(CCN2CCOCC2)n3C)cc1 | -17.2 |
| Cl.O=C(O)c1ccc(Nc2c3ccccc3nc3ccccc23)cc1 | -2.61 |
| Cc1cccn2c(=O)nc(SCC(=O)NCc3ccc4c(c3)OCO4)nc12 | -27.1 |
| O=C(Nc1ccccc1N1CCCC1)c1ccc(Br)o1 | -22.4 |
| O=S(=O)(c1ccc(Cl)cc1Cl)N1CCCC1c1cccnc1 (centres unmarked) | 7.32 |
| CCC[N+](C)(C)C(C)C(OC(C)=O)c1ccccc1.[I-] (centres unmarked) | 15.5 |
| Cc1ccnc(SC2CC(=O)N(c3ccc([N+](=O)[O-])cc3)C2=O)n1 (centres unmarked) | -26.8 |
| CCCCc1cc(=O)oc2cc(C)cc(OCC(=O)Nc3cccnc3)c12 | 26.7 |
| O=C(CN1C(=O)S/C(=C\c2ccc(F)cc2)C1=O)NCCCn1ccnc1 | -58.9 |
| Cc1ccccc1C1c2[nH]c3ccccc3c2CCN1CCCn1cccn1 (centres unmarked) | -20.3 |
| COc1ccc(C(=O)COC(=O)c2ccn(C)n2)cc1 | -14.5 |
| O=C(NCCc1ccccc1)C(=O)Nc1ccc([N+](=O)[O-])cc1 | -2.37 |
| COc1ccc(Cl)cc1Nc1nc(N)c2ccccc2n1.Cl | 20.4 |
| COc1cc(Cl)c(C)cc1NC(=O)CSc1cc(Cl)ccc1Cl | 7.31 |
| COc1ccccc1N1CCN(CC(=O)c2ccc(F)cc2)CC1.Cl | 15.7 |
| COc1ccccc1C(=O)NC(CCSC)C(=O)N1CCC(Cc2ccccc2)CC1 (centres unmarked) | -23.1 |
| Cn1ccnc1SCC(=O)c1cc2ccccc2o1 | 4.65 |
| O=C(NCC1CCCO1)c1ccc(Oc2ccc([N+](=O)[O-])cc2Cl)cc1 (centres unmarked) | -41.6 |
| Cc1ccc(NC(=O)C2=C(C(=O)O)CCCC2)cc1F | 7.33 |

| SMILES | hERG current change (%, negative = inhibition) at 10uM [%] |
| --- | --- |
| CCOc1ccc(C(=O)Nc2nnc(S(=O)(=O)N(C)Cc3ccco3)s2)cc1 | 9.14 |
| NC(=O)c1ccsc1NC(=O)COC(=O)c1ccc(Cl)cc1 | -5.38 |
| CCOc1ccc(C(=O)N2CCN(CCc3ccccc3)CC2)cc1OCC | -78.8 |
| Cc1ccc(C(=O)c2cc([N+](=O)[O-])ccc2N2CCOCC2)cc1C | -17 |
| COc1ccc(NC(=O)NNC(=O)C(C)Oc2ccc3ccccc3c2)cc1 (centres unmarked) | 8.34 |
| CCN1CCc2c(sc(NC(=O)COc3ccccc3)c2C(=O)OC)C1.Cl | -62.6 |
| CC(C)OCCCn1c(=O)c2ccccc2n2c(CCC(=O)N3CCN(c4ccccn4)CC3)nnc12 | -71.1 |
| COc1ccc(S(=O)(=O)N2CCCCCC2)cc1C(=O)N1CCN(c2ccccc2C)CC1 | -48 |
| COc1ccc(C(=O)C2CCCN(C(=O)Cn3cncn3)C2)cc1OC (centres unmarked) | 21.6 |
| Cc1ccc(S(=O)(=O)N2CCN(CC(=O)N/N=C/c3ccccc3OCC(=O)O)CC2)cc1 | 10.5 |
| CCn1cc(CNC(=O)c2ccc3nc(Cc4ccc(OC)cc4)oc3c2)cn1 | 6.8 |
| Cc1ccc(NC(=O)Cn2cnc3cc([N+](=O)[O-])ccc3c2=O)cc1 | 0.77 |
| COc1cccc(CN2CC(C(=O)N3CCN(c4ccc(Cl)cc4)CC3)CCC2=O)c1 (centres unmarked) | -70.9 |
| CC(C)NC(=O)C1CCN(C2CCN(Cc3ccc4cccc(F)c4n3)CC2)CC1 | -38.6 |
| CCOc1ccc(NS(=O)(=O)c2ccc(C(=O)NCC3(N(C)C)CCCCC3)cc2)cc1 | -8.13 |
| O=C(c1ccc2c(Cl)c3c(nc2c1)CCCC3)N1CCC(N2CCCCC2)CC1 | -46 |
| CN(C)CCCn1c2c(c(SCC(=O)Nc3nccs3)nc1=O)CCC2 | -9.32 |
| COc1ccc(N2CCN(Cc3nc4c(c(=O)n(C)c(=O)n4C)n3Cc3cccc(C)c3)CC2)cc1 | -52.3 |
| Cc1cc(C)nc(NC(=O)Cc2ccc(Cl)cc2)c1 | -5.94 |
| O=C(NCc1ccco1)c1ccc(Cn2c(=O)c3ccccc3n(Cc3ccc(Cl)cc3)c2=O)cc1 | 8.16 |
| Cc1ccnc2nc(C(=O)Nc3ccc4c(c3)OCO4)nn12 | -2.98 |
| CCCCn1c(SCC(=O)NC2CCS(=O)(=O)C2)nnc1-c1ccc(OC)cc1 (centres unmarked) | -4.68 |

Reference: PMC4336329 (PLoS ONE, 2015)
